From PubChem
Most compounds without a hit are left out; they make up all but 1.5% or so of the library.
PrPC surface inh – reduces human prion protein on the cell surface | P04156 | cell surface PrPC, TR-FRET read-out | inhibition, % at 13.8 µM | actives 0.43% (n = 370,000) | AID 720596; in the data active = inhibition above about 24%; also: 0% = median of the test wells and 100% = reference compound wells
PrP UTR inh – inhibition of PrP 5' UTR reporter expression. cell-based PrP 5' UTR mRNA reporter, plate reader. inhibition, % (no concentration beside the values). actives 0.35% (n = 340,000). AID 488862; in the data active = inhibition above about 52%; also: 0 = median of the neutral control wells
Mtb hypoxia inh – Mtb hypoxia fluorescent reporter inhibition; M. tuberculosis hypoxia-regulated fluorescent reporter, fluorescence; fluorescence inhibition, % (concentration not given with the values); actives 0.1% (n = 300,000); in the data active = fluorescence inhibition mostly above about 23%, no sharp cut-off; inactive = mostly below about 17%
VHR inh abs – blocks human VHR1 dual specificity phosphatase | P51452 | recombinant VHR phosphatase, pNPP absorbance | inhibition, % at 13.3 µM | actives 0.52% (n = 290,000); in the data active = inhibition above about 50%
MazF activator – increases E. coli MazEF RNase cleavage of RNA | AID 504720 | FAM/BHQ RNA-DNA oligo cleavage fluorescence, 5 h | activation, % at 20 µM | actives 0.32% (n = 350,000); in the data active = activation above about 50%
SARS 3CLpro inh – SARS-CoV 3CLpro protease inhibition | P0C6X7 | recombinant SARS-CoV 3CLpro, quenched FRET peptide cleavage | inhibition, % at 6 µM | actives 0.14% (n = 290,000); in the data active = inhibition above about 12%
PrP 5UTR single – prion 5' UTR mRNA inhibition, cherry-pick retest. shares compounds with PrP UTR inh. inhibition, % at 2.5 µM. actives 48% (n = 1,100). cell-based prion protein 5' UTR reporter, plate reader; in the data active = inhibition above about 54%
PrPC confirm – confirmation of inhibitors of cell surface human prion protein | cell surface PrPC level, TR-FRET | AID 743200 | shares compounds with PrPC surface inh | inhibition, % at 13.8 µM | actives 65% (n = 1,500); in the data active = inhibition above about 25%
LD9 cytotox – counter-screen for PrPc inhibitors: cytotoxicity in LD9 cells | luminescence viability | shares compounds with PrPC surface inh | AID 743201 | actives 29% (n = 1,500) | inhibition, % at 13.8 µM; in the data active = inhibition above about 9.5%
Starred values were filed as active, the others as inactive; · = no result given.

SMILES	PrPC surface inh	PrP UTR inh	Mtb hypoxia inh	VHR inh abs	MazF activator	SARS 3CLpro inh	PrPC confirm	LD9 cytotox	others
COc1ccc(Br)cc1CNC(=O)c1ccc2c(c1)N(C)CCS2	36.5*	-17.6	0.7	25.2	-6.0	1.8	51.3*	-1.4
Cc1nc2ccccc2c(=O)n1N=Cc1ccc(O)c(O)c1O	·	·	12.6	·	·	·	·	·
CCN(CC)C(=S)Nc1cc(C(=O)OC)ccc1C(=O)OC	25.3*	3.4	8.8	42.9	-1.0	2.1	4.2	-6.5
CC(=NNC(=O)Cc1ccc(Cl)c(Cl)c1)c1cccnc1	·	·	3.8	·	·	·	·	·
CN(CC(=O)Nc1cccc(F)c1)CC(=O)Nc1cc(S(=O)(=O)N2CCOCC2)ccc1Cl	4.8	-27.9	-1.9	·	3.1	·	·	·
CCOC(=O)c1ccc2nc(NC(=O)c3ccco3)sc2c1	-4.1	-95.9	13.7	4.2	0.5	0.2	·	·
Cc1cccn2c(=O)c3cc(C(=O)NCc4ccccc4)c(=N)n(CCCN4CCOCC4)c3nc12	-18.5	-16.9	-2.0	·	-2.1	·	·	·
CCc1ccccc1NC(=O)C1CCCN(S(=O)(=O)c2ccc3c(c2)CC(C)N3C(C)=O)C1 (stereo unspecified)	30.7*	-26.0	1.0	-2.3	1.5	3.0	15.9	-2.8
CCOc1ccc(N(C)S(=O)(=O)c2ccc(C)c(C(=O)N3CCN(Cc4ccc5c(c4)OCO5)CC3)c2)cc1	24.8*	-21.5	12.6	·	7.9	·	18.6	-1.5
CC(C)(C)c1ccc(C=NNC(=O)C(=O)NCCCN2CCOCC2)cc1	·	·	8.6	·	·	·	·	·
Cc1cc(NC(=O)CSc2ncnc3ccccc23)no1	36.5*	-11.0	2.2	23.2	6.6	0.5	93.6*	-3.3
O=C(ON=C1CCS(=O)(=O)c2sccc21)c1ccc(F)cc1	·	·	4.7	·	·	·	·	·
CC1CC(C)(O)CC(C(O)CC2CC(=O)NC(=O)C2)C1=O (stereo unspecified)	82.6*	63.9*	·	·	6.0	·	97.2*	36.3*	PrP 5UTR single=61.4*
CCCCCCCn1c2c(c(=N)c3ccccc31)CCC2	29.9*	-28.1	6.3	3.6	22.8	2.4	31.1*	15.5*
CC(C)c1nc(SCC(=O)NC2CCCCC2)c2ccccc2n1	3.4	7.5	15.6	10.2	8.1	1.9	·	·
CC1CN(C(=O)CCc2cc(C(C)(C)C)c(O)c(C(C)(C)C)c2)CC(C)O1 (stereo unspecified)	26.1*	-10.9	6.3	49.6	-5.8	-0.3	28.5*	17.8*
O=C(Nc1ccc(F)cc1)c1nc(S(=O)(=O)Cc2ccccc2)ncc1Cl	66.1*	-6.7	·	-52.1	-4.4	-2.0	63.6*	94.0*
O=C(O)c1cccc(-n2cccc2C=C2C(=O)c3ccccc3C2=O)c1	-13.5	-1.8	10.3	7.2	-28.1	4.7	·	·
CC1(C)CC[C@]2(C(=O)O)CC[C@]3(CO)C(=CCC4[C@@]5(C)CC(O)C(O)[C@@](C)(C(=O)O)C5CC[C@]43C)C2C1 (stereo partly specified)	·	·	14.4	·	·	·	·	·
CCC1(CC)Cc2ccccc2-c2[nH]c(=S)[nH]c(=O)c21	79.4*	-17.0	9.1	·	4.0	·	100.2*	-1.9
COC(=O)C(C=NOCc1ccc([N+](=O)[O-])cc1)NC(=O)c1ccccc1 (stereo unspecified)	·	·	4.5	·	·	·	·	·
C[C@@]12C(=O)N(CC3CC3)CC(=O)N1C(C=Cc1ccccc1)C1C(=O)N(c3ccccc3)C(=O)C12 (stereo partly specified)	·	·	3.6	·	·	·	·	·
Cc1ccc(NC(=O)c2nc(S(=O)(=O)Cc3ccccc3)ncc2Cl)cc1	83.8*	-5.2	·	23.9	22.2	2.1	56.5*	92.5*
O=C(O)CC1c2cc(C(F)(F)F)ccc2S(=O)(=O)N1Cc1ccccc1 (stereo unspecified)	·	·	13.0	·	·	·	·	·
Cc1ccc(N2CC(C(=O)NCCC(C)C)CC2=O)cc1 (stereo unspecified)	-10.4	-12.9	·	13.3	3.2	2.5	·	·
SMILES	PrPC surface inh	PrP UTR inh	Mtb hypoxia inh	VHR inh abs	MazF activator	SARS 3CLpro inh	PrPC confirm	LD9 cytotox	others
CC(C)(O)/C=C/C(=O)C(C)(O)C1C(O)CC2(C)C3CC=C4C(C=C(O)C(=O)C4(C)C)C3(C)C(=O)CC12C (stereo unspecified)	34.5*	70.0*	·	·	2.3	·	32.7*	13.5*	PrP 5UTR single=90.4*
CCC(Sc1nc(-c2ccccc2)c(C#N)c(=O)[nH]1)C(=O)Nc1nnc(C)s1 (stereo unspecified)	28.1*	-18.1	·	-3.7	3.1	3.2	47.8*	-5.7
CCOC(=O)C1(CCC(C)=NNC(N)=O)CC(C)OC1=O (stereo unspecified)	·	·	5.6	·	·	·	·	·
O=C(CCC(=O)c1cccs1)NC(c1ccccc1)c1ccccc1	32.6*	-3.6	2.5	0.0	6.5	4.0	-2.2	-1.7
CC(NC(=O)c1nc[nH]c1C(=O)NCC(=O)OCc1ccccc1)C(=O)OC(C)(C)C (stereo unspecified)	·	·	4.1	·	·	·	·	·
Cc1ccc(-n2nc3ccc(NC(=S)NC(=O)/C=C/c4ccco4)cc3n2)cc1	65.1*	-33.6	·	-9.9	4.7	2.5	42.1*	-4.5
Brc1ccc2nc(-c3ccc(CN4CCC5(CC4)CNc4ccccc45)cc3)c(-c3ccccc3)nc2c1	25.8*	·	·	·	·	·	53.3*	-0.1
COc1cc(CN2CCN(Cc3cccc(OC)c3OC)CC2)cc(OC)c1	27.6*	-12.8	17.0	3.5	7.5	-6.2	-3.8	0.0
CC(C(=O)Nc1ccc2ccccc2c1)C1C[C@]1(C)C(NS(=O)(=O)c1ccccc1)c1ccccc1 (stereo partly specified)	·	·	-1.9	·	·	·	·	·
COc1ccc(C(C)=O)cc1CSc1nnc(-c2ccc(Cl)cc2)n1-c1ccccc1	56.1*	-16.5	·	7.1	4.8	-5.6	24.1	-3.4
CC(C)c1nc(SCC(=O)Nc2nccs2)c2ccccc2n1	50.5*	5.1	9.8	15.3	12.8	0.2	89.6*	-3.7
CC[C@H](C)[C@@H](C(=O)N1CCCC1c1nccs1)N(C)C(=O)[C@H](CC(C)C)N(C)C(=O)[C@H](Cc1ccc(OC)cc1)N(C)C(=O)/C=C(\C)OC (stereo partly specified)	6.7	-19.5	1.0	·	5.9	·	·	·
CC(C)c1oc(=O)cc2c1[C@@H](O)[C@H]1OC(=O)[C@@]3(C)CC[C@@H](O)[C@@]2(C)C13 (stereo partly specified)	61.7*	-8.9	·	8.6	3.2	-2.9	52.2*	13.0*
c1ccc(Cc2nnc(Sc3ccccc3)c3ccccc23)cc1	52.5*	-70.3	5.5	-2.4	-2.7	-0.7	71.2*	-14.0
Cc1ccc(C=Nc2sc(Cc3ccccc3)c(C)c2C(N)=O)o1	·	·	10.4	·	·	·	·	·
CC(=O)c1sccc1NC(=O)c1ccccc1C(=O)O	47.0*	-7.6	·	16.3	2.2	-2.4	109.0*	-5.6
COc1ccc(CNC(=S)NN=Cc2ccc(O)c(OC)c2)cc1	·	·	5.0	·	·	·	·	·
CC(C)C[C@@H]1NC(=O)[C@H](C(C)C)NC(=O)c2cc([N+](=O)[O-])cc(I)c2NCC[C@@H](C(N)=O)NC1=O	·	·	·	0.2	2.3	-2.0	·	·
O=C(/C=C/Nc1ccccc1)c1ccccc1	8.0	-27.0	-2.6	4.2	-2.3	-3.6	·	·
